# Data reported in PubChem BioAssay AID1159580 (chemical genetic matrix, 2015).
# “And” between values parts separate entries of the source, which are not always exact repeats. Equal values may be shown once. The campaign covered roughly 5,500 compounds. About 2,000 (36%) were called active. Roughly 18% stayed inconclusive and do not appear here. Some of the results follow. Unmarked numbers belong to inactive results. Cut-off read from the data, not from the text of the source: active = normalized growth mostly below about 0.91 (no sharp cut-off); inconclusive = no clear call, values can overlap the other calls; inactive = mostly above about 0.92.
# Assay: chemical genetic growth profiling, strain panel (AID 1159580);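 note: tested at 20 µM; growth read once vehicle control cultures reached saturation at 30 °C; 1 = growth at the plate median or of vehicle wells; lower values mean less growth of the strain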
# Conditions: S. cerevisiae deletion strains, growth OD
smiles,measurement,setting,value
CN1CCN(C2=Nc3cc(Cl)ccc3Nc3ccccc32)CC1,normalized growth,"locus YAL013W, strain DEP1, hits give low values",1.02
same,normalized growth,"locus YAL021C, strain ccr4, hits give low values",0.991
same,normalized growth,"locus YAL026C, strain drs2, hits give low values",0.953
same,normalized growth,"locus YAL030W, strain snc1, hits give low values",1.01
same,normalized growth,"locus YAL040C, strain CLN3, hits give low values",1.01
same,normalized growth,"locus YBL061C, strain skt5, hits give low values",0.968
same,normalized growth,"locus YBR009C, strain hhf1, hits give low values",1.01
same,normalized growth,"locus YBR021W, strain FUR4, hits give low values",0.979
same,normalized growth,"locus YBR023C, strain chs3, hits give low values",0.987
same,normalized growth,"locus YBR171W, strain sec66, hits give low values",0.975
same,normalized growth,"locus YBR229C, strain ROT2, hits give low values",1.01
same,normalized growth,"locus YBR231C, strain swc5, hits give low values",0.988
same,normalized growth,"locus YBR279W, strain paf1, hits give low values",0.983
same,normalized growth,"locus YCL011C, strain gbp2, hits give low values",0.984
same,normalized growth,"locus YCL016C, strain dcc1, hits give low values",0.954
same,normalized growth,"locus YCL029C, strain bik1, hits give low values",1.01
same,normalized growth,"locus YCL061C, strain MRC1 (second series), hits give low values",1
same,normalized growth,"locus YCL061C, strain MRC1, hits give low values",0.984
same,normalized growth,"locus YCL069W, strain vba3, hits give low values",0.981
same,normalized growth,"locus YCR088W, strain abp1, hits give low values",0.985
same,normalized growth,"locus YDL005C, strain med2, hits give low values",0.984
same,normalized growth,"locus YDL035C, strain GPR1, hits give low values",1
same,normalized growth,"locus YDL040C, strain nat1, hits give low values",1
same,normalized growth,"locus YDL074C, strain BRE1, hits give low values",0.935
same,normalized growth,"locus YDL101C, strain DUN1, hits give low values",0.996
same,normalized growth,"locus YDL134C, strain PPH21, hits give low values",0.991
same,normalized growth,"locus YDL185W, strain tfp1, hits give low values",1.01
same,normalized growth,"locus YDL192W, strain arf1, hits give low values",1.02
same,normalized growth,"locus YDR001C, strain nth1, hits give low values",0.989
same,normalized growth,"locus YDR069C, strain doa4, hits give low values",0.968
same,normalized growth,"locus YDR101C, strain arx1, hits give low values",1
same,normalized growth,"locus YDR137W, strain rgp1, hits give low values",1.15 [resistant] (active)
same,normalized growth,"locus YDR150W, strain NUM1, hits give low values",1.01 and 0.991
same,normalized growth,"locus YDR159W, strain sac3, hits give low values",0.948
same,normalized growth,"locus YDR162C, strain NBP2, hits give low values",0.97
same,normalized growth,"locus YDR195W, strain ref2",1.04
same,normalized growth,"locus YDR297W, strain sur2, hits give low values",0.976
same,normalized growth,"locus YDR318W, strain mcm21, hits give low values",1.02
same,normalized growth,"locus YDR334W, strain swr1, hits give low values",0.98
same,normalized growth,"locus YDR335W, strain msn5, hits give low values",0.977
same,normalized growth,"locus YDR363W, strain ESC2, hits give low values",0.884
same,normalized growth,"locus YDR388W, hits give low values",1.02
same,normalized growth,"locus YDR392W, strain spt3, hits give low values",0.801
same,normalized growth,"locus YDR502C, strain sam2, hits give low values",0.994
same,normalized growth,"locus YEL003W, strain gim4, hits give low values",0.987
same,normalized growth,"locus YEL037C, strain rad23, hits give low values",0.979
same,normalized growth,"locus YEL061C, strain CIN8 (second series), hits give low values",0.977
same,normalized growth,"locus YEL061C, strain CIN8, hits give low values",1.05
same,normalized growth,"locus YER002W, strain NOP16, hits give low values",0.997
same,normalized growth,"locus YER015W, strain faa2, hits give low values",0.991
same,normalized growth,"locus YER016W, strain bim1, hits give low values",0.966
same,normalized growth,"locus YER110C, hits give low values",1.03
same,normalized growth,"locus YER111C, strain swi4, hits give low values",0.975
same,normalized growth,"locus YER155C, strain BEM2 (second series), hits give low values",0.802 (active)
same,normalized growth,"locus YER155C, strain BEM2, hits give low values",1.01
same,normalized growth,"locus YER167W, strain BCK2, hits give low values",1
same,normalized growth,"locus YFR010W, strain ubp6, hits give low values",1.02
same,normalized growth,"locus YGL078C, strain dbp3, hits give low values",1.01
same,normalized growth,"locus YGL086W, strain mad1, hits give low values",1.02
same,normalized growth,"locus YGL167C, strain pmr1, hits give low values",0.989
same,normalized growth,"locus YGL173C, strain kem1, hits give low values",0.98
same,normalized growth,"locus YGL227W, strain vid30, hits give low values",0.969
same,normalized growth,"locus YGL240W, strain doc1, hits give low values",1.03
same,normalized growth,"locus YGL248W, strain PDE1, hits give low values",0.99
same,normalized growth,"locus YGL253W, strain hxk2, hits give low values",0.982
same,normalized growth,"locus YGR078C, strain PAC10, hits give low values",0.975 and 1.01
same,normalized growth,"locus YGR135W, strain pre9, hits give low values",0.987
same,normalized growth,"locus YGR229C, strain SMI1, hits give low values",0.948
same,normalized growth,"locus YGR252W, strain gcn5, hits give low values",0.994
same,normalized growth,"locus YHR013C, strain ard1, hits give low values",0.917
same,normalized growth,"locus YHR027C, strain rpn1, hits give low values",0.985
same,normalized growth,"locus YHR030C, strain SLT2, hits give low values",1.02 and 1.07
same,normalized growth,"locus YHR079C, strain IRE1 (second series), hits give low values",1.03
same,normalized growth,"locus YHR079C, strain IRE1, hits give low values",1.03
same,normalized growth,"locus YHR094C, strain hxt1, hits give low values",1.02
same,normalized growth,"locus YHR129C, strain ARP1, hits give low values",1.01
same,normalized growth,"locus YHR142W, strain chs7, hits give low values",0.949
same,normalized growth,"locus YHR200W, strain rpn10, hits give low values",1.01
same,normalized growth,"locus YIL066C, strain RNR3, hits give low values",1.01
same,normalized growth,"locus YIL073C, strain SPO22, hits give low values",1.1
same,normalized growth,"locus YIL125W, strain kgd1, hits give low values",1.02
same,normalized growth,"locus YIR030C, strain dcg1, hits give low values",1.02
same,normalized growth,"locus YJL092W, strain hpr5, hits give low values",0.985
same,normalized growth,"locus YJL095W, strain BCK1 (second series), hits give low values",0.991
same,normalized growth,"locus YJL095W, strain BCK1, hits give low values",0.945 and 1.05
same,normalized growth,"locus YJL115W, strain asf1, hits give low values",0.969
same,normalized growth,"locus YJL129C, strain trk1, hits give low values",0.969
same,normalized growth,"locus YJL134W, strain LCB3, hits give low values",1.01
same,normalized growth,"locus YJL154C, strain vps35, hits give low values",0.981
same,normalized growth,"locus YJL164C, strain tpk1, hits give low values",0.999
same,normalized growth,"locus YJL166W, strain qcr8, hits give low values",1
same,normalized growth,"locus YJL168C, strain set2, hits give low values",1.03
same,normalized growth,"locus YJL187C, strain SWE1 (second series), hits give low values",1
same,normalized growth,"locus YJR043C, strain POL32, hits give low values",1.02
